Screens deposited in PubChem by several laboratories.
Sampled rows, rich in hits. Any-hit rate of the full collection: about 3.4%.
NF-kB neuron act – NF-kB expression increase, human neuronal cells. NF-kB reporter expression; stronger effect = higher value. fold change at 12.5 µM. 1.6% of 190,000 active. AID 1239; in the data active means fold change above about 3.3
hcDAF-12 act – H. contortus DAF-12 activation, primary screen; HEK293 hcDAF-12 lit1-tk-luc reporter, luminescence; 0% DMSO, 100% Δ7-dafachronic acid; activation, % at 6.8 µM; 1.4% of 370,000 active; AID 652067;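 active means activation above the mean of all tested compounds plus 3 SD, cut at about 5.5% in these data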;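 further: 100% = response to 3 µM Δ7-dafachronic acid high control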
APP 5'UTR act – activates APP 5'UTR luciferase reporter. SH-SY5Y APP 5'UTR luciferase reporter, luminescence; zero percent = DMSO vehicle wells. activation, % at 2 µM. 1% of 190,000 active;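 active means activation above a set limit, based on mean plus 3 SD of controls, cut at about 140% in these data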
hgDAF-12 ag – hgDAF-12 agonism, primary luciferase screen | 1.8% of 370,000 active | AID 687014 | activation, % at 6.8 µM | HEK293 GAL4-hgDAF12 UAS-luciferase reporter, agonist luminescence; normalized to butyrate control;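 active means activation above a cutoff set at the mean of all screened compounds plus 3 SD, cut at about 10% in these data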;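 further: 0% = DMSO wells and 100% = sodium butyrate wells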
ssDAF-12 act – activators of S. stercoralis DAF-12 nuclear receptor. activation, % at 6.8 µM. HEK293 ssDAF-12/GRIP1 lit1-tk-luc reporter, luminescence; % of 3 µM dafachronic acid response. 1% of 370,000 active;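 active means activation above the mean over all tested compounds plus 3 SD, cut at about 0.9% in these data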;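 further: 0% = DMSO-only wells and 100% = 3 µM delta7-dafachronic acid wells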
LXRb hcDAF ctr – counter-screen for hcDAF-12 agonists: agonists of human LXR-beta; 3,400 tested, under 10 active; activation, % at 6.8 µM; shares compounds with hcDAF-12 act; HEK293 Gal4-LXR tk-luc reporter, luminescence, 24 h; normalized: DMSO 0%, positive control 100%;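 active means mean percent activation of the reporter above a cutoff set as the average over tested compounds plus their standard deviation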
Target sequence (P55055 whole entry, looked up, the tested form may be a part): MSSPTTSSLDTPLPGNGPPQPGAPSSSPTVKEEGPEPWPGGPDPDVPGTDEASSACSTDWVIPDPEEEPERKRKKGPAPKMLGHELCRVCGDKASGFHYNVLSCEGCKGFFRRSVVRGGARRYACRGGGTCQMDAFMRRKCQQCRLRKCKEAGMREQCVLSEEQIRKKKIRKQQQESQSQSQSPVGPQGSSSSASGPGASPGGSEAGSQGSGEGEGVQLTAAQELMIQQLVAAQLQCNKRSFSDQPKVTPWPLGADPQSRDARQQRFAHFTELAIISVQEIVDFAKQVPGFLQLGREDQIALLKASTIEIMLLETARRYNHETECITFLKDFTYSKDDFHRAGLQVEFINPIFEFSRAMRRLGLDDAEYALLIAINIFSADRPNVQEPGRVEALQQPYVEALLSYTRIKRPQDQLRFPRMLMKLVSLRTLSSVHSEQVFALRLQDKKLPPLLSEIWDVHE
hcDAF12 conf – confirmation of H. contortus DAF-12 agonists; shares compounds with hcDAF-12 act; HEK293 hcDAF-12 lit1-tk-luc reporter, luminescence; % of Δ7-dafachronic acid response; activation, % at 6.8 µM; 61% of 3,400 active;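 active means mean activation across triplicate tests above the threshold derived from the earlier primary screen, cut at about 5.5% in these data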;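 further: 0% = DMSO only wells and 100% = 3 µM Δ7-dafachronic acid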
hgDAF12 ag – hgDAF-12 agonism, confirmation assay | HEK293 GAL4-hgDAF12 luciferase reporter, agonist mode; percent of butyrate response | AID 743050 | shares compounds with hgDAF-12 ag | 80% of 3,300 active | activation, % at 6.8 µM;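 active means mean activation over triplicate wells above the hit cutoff derived from the earlier primary screen, cut at about 11% in these data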;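 further: 0% = DMSO low control and 100% = 2 mM sodium butyrate high control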
LXRb DAF12 ctr – counter-screen for DAF-12 agonists: agonists of human LXR-beta | HEK293 Gal4-LXR luciferase reporter, 24 h | AID 743051 | shares compounds with hgDAF-12 ag | activation, % at 6.8 µM | 3,300 tested, under 10 active;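 active means mean activation of the triplicate above a set limit carried over from the primary screen, none filed active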
* marks the source's active call; other numbers are inactive results; nt = not tested or not shown.

SMILES	NF-kB neuron act	hcDAF-12 act	APP 5'UTR act	hgDAF-12 ag	ssDAF-12 act	LXRb hcDAF ctr	hcDAF12 conf	hgDAF12 ag	LXRb DAF12 ctr
O=C(COC(=O)c1ccco1)Nc1cccc(Br)c1	1.08	-0.5	1.4	-0.1	-1.2	nt	nt	nt	nt
CCCCOCCCNC(=O)C[C@@H]1C(=O)N(Cc2ccc(OC)cc2)C2=CCN(C(=O)OC(C)(C)C)C[C@]21C(=O)OCC	nt	-2.7	nt	-0.2	-1.8	nt	nt	nt	nt
O=C(N1CCC(n2nc(-c3ccccc3)oc2=O)CC1)C1(c2ccccc2)CCCC1	nt	0.2	nt	-2.0	0.3	nt	nt	nt	nt
O=C(N/N=C/c1c[nH]c2ccccc12)c1cc(-c2ccc3ccccc3c2)n[nH]1	0.61	7.9*	-88.3	24.8*	-0.1	0.5	2.2	5.1	0.1
Cc1cc2nc(-c3ccc[nH]c3=O)n(Cc3ccc(F)cc3)c2cc1C	nt	-0.2	nt	1.3	-0.6	nt	nt	nt	nt
O=C(N/N=C/c1c[nH]c2ccccc12)c1cc(-c2ccc(-c3ccccc3)cc2)n[nH]1	0.95	7.8*	70.5	14.5*	0.9	0.2	4.4	0.5	0.1
NC(=O)Nc1ccc(C(=O)OCC(=O)Nc2sccc2C(N)=O)cc1	nt	-0.2	nt	0.2	-0.5	nt	nt	nt	nt
Cc1occc1C(=O)Nc1ccc2ccccc2c1	9.31*	11.2*	164.2*	14.3*	1.4*	1.1	5.5	15.7*	1.0
c1ccc(-c2nc(-c3ccccn3)nc(-c3ccccn3)n2)nc1	nt	2.7	nt	-1.0	-0.5	nt	nt	nt	nt
O=C1/C(=C\c2cccs2)Sc2ccc3ccccc3c21	1.08	21.8*	178.5*	15.5*	6.4*	1.9	18.8*	30.6*	1.4
Nc1c(-c2cccs2)cnc2c(-c3ccc(F)cc3)cnn12	nt	9.0*	nt	15.8*	1.0*	2.3	6.6*	24.7*	1.4
COc1ccc(S[C@]2(C(=O)N3CCOCC3)CC(=O)N(P(=O)(OC)OC)[C@@H]2c2ccc(OC)cc2)cc1	nt	-1.6	nt	-1.5	-0.5	nt	nt	nt	nt
COc1ccc(NS(=O)(=O)NC(=O)c2cn(C)c3ccccc23)cc1	nt	0.3	nt	-0.3	-1.0	nt	nt	nt	nt
O=C(COc1ccc2ccccc2c1)Nc1nccs1	6.51*	6.7*	190.1*	19.1*	-0.4	1.7	7.2*	18.1*	1.2
CC(=C/c1ccccc1)/C=N/NC(=O)c1cccs1	nt	7.8*	nt	19.5*	-0.6	1.8	8.2*	14.9*	0.9
CCCCNC(=O)C[C@H]1C[C@@]2(C(=O)OC)C(=C[C@H](C3CCCC3)O[C@@H]2C)N(CCC2=CCCCC2)C1=O	nt	3.0	nt	-0.9	-1.4	nt	nt	nt	nt
O=C(O)c1ccc(N/N=C/c2ccc(F)c(F)c2)cc1	5.28*	11.5*	159.0*	17.8*	0.6	1.6	8.2*	16.3*	0.8
Nc1ccc2c(c1)C(=O)c1ccccc1C2=O	nt	7.3*	nt	17.2*	0.8	0.5	2.1	17.9*	0.9
CC(C)C[C@H]1COc2cccc(F)c2S(=O)(=O)N1Cc1cn(CCC2OCCCO2)nn1	nt	-2.2	nt	0.7	-1.0	nt	nt	nt	nt
Cc1ccnc(NC(=O)COc2ccccc2[N+](=O)[O-])c1	1.05	7.4*	149.8*	14.3*	1.1*	1.3	4.1	11.5*	0.9
CC(=O)Nc1ccc2nc(NC(=O)c3cccs3)sc2c1	nt	6.7*	nt	21.0*	1.8*	1.2	9.2*	12.8*	0.8
Cc1ccccc1Cn1cc(COC(=O)N2CCOCC2)nn1	nt	-0.7	nt	2.0	-1.2	nt	nt	nt	nt
COCCCNC(=O)C[C@H]1C[C@@]2(C(=O)OC)C(=C[C@H](C(C)C)O[C@@H]2C2CC2)N(Cc2ccc3c(c2)OCO3)C1=O	nt	-1.1	nt	-2.0	-1.5	nt	nt	nt	nt
Cc1cc(NC(=O)c2ccc3c(c2)OCO3)no1	2.89	1.5	92.1	9.4	-0.6	nt	nt	nt	nt
COc1ccc(-c2csc(N3C(=O)CNC3=S)n2)cc1	5.35*	8.2*	204.5*	16.9*	1.1*	1.7	8.8*	15.6*	1.2
SMILES	NF-kB neuron act	hcDAF-12 act	APP 5'UTR act	hgDAF-12 ag	ssDAF-12 act	LXRb hcDAF ctr	hcDAF12 conf	hgDAF12 ag	LXRb DAF12 ctr
COc1ccc(C(=O)c2c(O)cc(-c3ccc(OC)cc3)oc2=O)cc1	1.18	-2.6	-7.0	2.4	-0.6	nt	nt	nt	nt
COc1ccc(-c2cc(C(=O)NCc3cccnc3)no2)cc1	2.27	-0.8	nt	6.8	-0.9	nt	nt	nt	nt
CCSc1nsc(NC(=O)Nc2cccc(OC)c2)n1	nt	-1.4	nt	1.7	-0.4	nt	nt	nt	nt
Cc1ccc(-c2cn(-c3ccccc3)c(SCC(=O)NC3CCS(=O)(=O)C3)n2)cc1C (configuration not stated)	0.58	8.4*	126.8	17.0*	-0.2	1.0	4.1	6.6	0.7
Cc1cccc(CNC(=S)OCCN2CCCC23CCC(c2ccccc2)CC3)c1 (configuration not stated)	nt	2.2	nt	1.9	-1.7	nt	nt	nt	nt
Cc1cc2nc(-c3ccc[nH]c3=O)[nH]c2cc1C	nt	7.6*	nt	14.8*	1.2*	1.5	7.9*	12.2*	0.9
COc1cccc(-c2noc(-c3cccs3)n2)c1	8.43*	6.9*	114.5	14.6*	1.4*	1.7	11.0*	20.6*	1.0
C[C@H]1COc2cc(Br)ccc2S(=O)(=O)N1Cc1cn(Cc2ccc(Cl)cc2)nn1	nt	-1.2	nt	1.2	-1.9	nt	nt	nt	nt
CC(=O)Nc1ccc2c(c1)CCc1ccccc1-2	nt	-0.5	nt	3.5	-0.5	nt	nt	nt	nt
O=C(Nc1ccc2ccccc2c1)c1onc2c1CCCC2	8.14*	11.6*	205.8*	13.9*	1.4*	1.8	6.4*	21.2*	1.1
CC(C)[C@H]1Cn2nncc2Cn2c3ccccc3c(=O)n21	nt	-1.0	nt	-0.7	-0.4	nt	nt	nt	nt
O=C(Nc1ncccc1O)c1cc2ccccc2o1	nt	8.6*	nt	38.6*	0.8	1.3	5.1	29.2*	0.7
CCN(CC)c1ccc(/C=C/C(=O)C2C(=O)C=C(C)OC2=O)cc1 (configuration not stated)	1.92	7.7*	164.1*	18.8*	0.3	0.4	4.2	7.9	0.3
COC(=O)C[C@H]1CC[C@H]2[C@@H](COc3ccc(NC(=O)Nc4ccccc4)cc3C(=O)N2C)O1	nt	-2.0	nt	0.6	-0.8	nt	nt	nt	nt
Cc1ccc(N2CCN(C(=S)c3ccc(-c4ccccc4[N+](=O)[O-])o3)CC2)cc1	nt	2.7	nt	0.2	0.1	nt	nt	nt	nt
COc1cccc(NC(=O)c2ccc3c(c2)CCCC3)c1	nt	7.9*	nt	17.4*	1.2*	1.5	5.4	17.9*	1.1
O=C(OCc1csc(-c2ccccc2)n1)C1=NN(c2ccccc2)C(=O)CC1	nt	1.0	nt	3.1	-0.5	nt	nt	nt	nt
CN(C)C=Nc1ccc2nc3c(cc2c1)[nH]c1ccccc13	nt	17.8*	nt	17.5*	1.9*	1.5	13.3*	19.0*	0.8
